In PubChem BioAssay (NCATS):
“And” between values parts separate entries of the source, which are not always exact repeats. Equal values may be shown once. Inconclusive results are not listed. The source made the active and inactive calls. Unless noted, calls come from the whole dose curve; as a rule, active = well fitted curve in the direction sought with a large enough effect; inconclusive = small, poorly fitted or top-dose-only effect, or another doubt; inactive = no such curve, though single readings can be large; an effect the other way counts as inactive or inconclusive.

Tests used:
[1] = qHTS assay for small molecule activators of the p53 signaling pathway (AID 651743; active = well fitted activation curve with a large enough effect in the signal ratio, not every such curve was filed as active; the % refers to the signal ratio; note: % of control where 0% means no effect); settings: HCT-116 p53RE-bla, beta-lactamase FRET ratio, 16 h; active compounds read high
Summary of the method: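 Following 16 hours of compound exposure at 37 C, HCT-116 cells bearing the p53RE-bla reporter were loaded with LiveBLAzer B/G FRET substrate for 2 hours at room temperature and fluorescence intensity was recorded.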

[2] = qHTS assay for small molecule activators of the nuclear factor-kappa B (NF-kB) signaling pathway (AID 651749; active = well fitted activation curve with a large enough effect in the signal ratio; the % refers to the signal ratio; note: potency is the fitted concentration of half-maximal effect; for activation: % of control where 0% means no effect); settings: NF-kB-bla ME-180 cells, beta-lactamase FRET ratio, 16 h; activation: active compounds read high
Summary of the method: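 In this qHTS format, compounds acting as activators increase NF-kB-driven beta-lactamase in ME-180 cells, measured as disrupted FRET after 16 hr exposure at 37C and 5% CO2.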

[3] = qHTS assay for environmental chemicals that activate the Aryl hydrocarbon Receptor (AhR) signaling pathway (AID 651777); settings: 1A2-DRE human hepatoma cells, luciferase, 24 h; active compounds read high; note: % of control where 0% means no effect; nearly all actives have a fitted effect of over 15% in size
Summary of the method: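 Luminescence read-out: One-Glo added for 30 min at RT after 24 hr compound treatment (37 C, 5% CO2) of human hepatoma cells expressing a DRE/CYP1A2 promoter–luciferase reporter; increased signal indicates AhR activation.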

[4] = qHTS assay for small molecule disruptors of the mitochondrial membrane potential - 1 hr assay (AID 651754; calls by dose curve; note: nearly all actives have a fitted effect of over 35% in size; note: potency is the fitted concentration of half-maximal effect); settings: series mostly up to 92.2 µM
Summary of the method: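 Mitochondrial potential in living HepG2 cells after 1 hr compound treatment at 37C was read with Mito-MPS dye added for a further 30 min. Red aggregate and green monomer fluorescence were measured; loss of potential leaves dye as cytoplasmic monomers.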

[5] = qHTS assay for small molecule disruptors of the mitochondrial membrane potential - 5 hr assay (AID 651755; calls by dose curve; note: nearly all actives have a fitted effect of over 40% in size; note: potency is the fitted concentration of half-maximal effect); settings: JC-1-type ratio dye; series mostly up to 92.2 µM
Summary of the method: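 Read-out: ratiometric Mito-MPS fluorescence, green monomer (ex 490/em 535) vs red mitochondrial aggregate (ex 540/em 590). HepG2 cells treated 5 hr at 37C before 30 min dye loading.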

[6] = molecular target: Tumor necrosis factor (Homo sapiens) (UniProt P01375); test: qHTS assay to identify small molecules that stimulate Tumor Necrosis Factor-alpha (TNF-alpha) secretion (AID 651757; active = well fitted curve in the direction sought with a large enough effect in the signal ratio; the % refers to the signal ratio; note: 0% is about no effect); settings: Human cells, HTRF 665/615 ratio; series mostly up to 92.2 µM
Summary of the method: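 Secreted TNF-alpha quantified by TR-FRET sandwich of two labeled anti-TNF-alpha antibodies, incubated 3 hr at room temperature. Preceded by 17 hr, 37 C compound treatment of THP-1 cells at 3000 cells/well.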

[7] = qHTS assay for small molecule agonists of the antioxidant response element (ARE) signaling pathway (AID 651741; active = well fitted activation curve with a large enough effect in the signal ratio; the % refers to the signal ratio; note: potency is the fitted concentration of half-maximal effect; for activation: % of control where 0% means no effect); settings: HepG2 ARE-bla reporter, beta-lactamase FRET ratio, 16 h; series mostly up to 96 µM
Summary of the method: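 Stably integrated ARE-beta-lactamase reporter HepG2 cells; 16 h compound incubation, 37 C; LiveBLAzer FRET substrate 2 h at room temperature; fluorescence intensity.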

[8] = qHTS assay to identify small molecules that stimulate interleukin-8 (IL-8) secretion (AID 651758; active = well fitted activation curve with a large enough effect in the signal ratio; the % refers to the signal ratio; note: 0% is about no effect); settings: HTRF ratio (665/615); series mostly up to 92.2 µM
Summary of the method: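 Compounds are added to THP-1 cells (2000 per well) and left 16 hrs at 37 C. A labeled anti-IL-8 antibody pair is then added, and IL-8 secretion is measured by time-resolved FRET after 1-3 hrs at room temperature.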

[9] = Cell Proliferation Assay against the TMD8 Cell Line (Caspase readout at 16 hrs) (AID 651712); settings: TMD8 lymphoma cells, caspase activation luminescence; series mostly up to 46.1 µM; note: potency is the fitted concentration of half-maximal effect;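 for caspase activation: 0% = DMSO and 100% = 9.2 µM bortezomib caspase activation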
Summary of the method: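 Caspase-Glo luminescence after 16 h compound exposure of TMD8 cells, 37 °C, 5% CO2. Medium: RPMI without phenol red, 5% FBS. Normalisation: DMSO = 0%, bortezomib 9.2 uM final = 100%.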

[10] = Cell Proliferation Assay against the TMD8 Cell Line (Caspase readout at 8 hrs) (AID 651713); settings: TMD8 lymphoma cells, caspase activation luminescence; series mostly up to 46.1 µM; note: potency is the fitted concentration of half-maximal effect;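 for caspase activation: 0% = DMSO and 100% = 9.2 µM bortezomib caspase signal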
Summary of the method: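 Apoptosis read-out: Caspase-Glo luminescence after 8 h compound exposure of TMD8 lymphoma cells at 37C, 5% CO2. Signals were normalized as percent activity between DMSO and bortezomib (9.2 uM final) controls.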

Tumor necrosis factor (Homo sapiens), sequence (P01375 whole entry, looked up): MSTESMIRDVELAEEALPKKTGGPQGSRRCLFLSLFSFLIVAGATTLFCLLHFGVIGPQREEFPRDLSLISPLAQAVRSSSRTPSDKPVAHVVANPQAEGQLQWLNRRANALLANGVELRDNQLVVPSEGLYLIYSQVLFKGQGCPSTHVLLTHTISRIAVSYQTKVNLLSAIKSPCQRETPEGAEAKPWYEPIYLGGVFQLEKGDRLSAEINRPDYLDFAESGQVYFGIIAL

CC(O)CN(CCN(CC(C)O)CC(C)O)CC(C)O (stereo not drawn)
inactive: activation [1] -6.2% | activation [2] -0.0736% | activation [3] 0.546%

Oc1cccc(O)c1
inactive: activation [1] 5.92% | activation [2] -1.45% | Potency [4] | Potency [5] | outcome [6] | activation [3] 2.18%

CCOC(=O)c1ccc(O)cc1
inactive: activation [1] -7.13% | activation [3] 6.21%

Nc1ccc(S(=O)(=O)Nc2nccs2)cc1
inactive: Potency [7] | activation [1] -5.45% | activation [2] 0.351% | outcome [6] | activation [3] -0.168%

CN(C)CCOC(C)(c1ccccc1)c1ccccn1 (stereo not drawn)
inactive: Potency [7] | activation [1] 2.16% | activation [3] -1.5%

Cc1cc2nc3c(=O)[nH]c(=O)nc-3n(C[C@H](O)[C@H](O)[C@H](O)CO)c2cc1C
active: Potency [4] 5.96 µM | Potency [5] 7.5 µM
inactive: activation [1] -9.36%

NCCNCCNCCNCCN
inactive: Potency [7] | activation [2] -1.8% and -0.273% | outcome [6] | activation [3] -0.491% and -2.35%

Cc1c(O)cccc1C(=O)N[C@@H](CSc1ccccc1)[C@H](O)CN1C[C@H]2CCCC[C@H]2C[C@H]1C(=O)NC(C)(C)C
active: Potency [7] 26.6 µM | Potency [4] 42.2 µM | Potency [5] 66.8 µM
inactive: activation [1] 10.5% | activation [2] 4.91% | outcome [6] | activation [3] -9.16%

CCCCC(CC)COC(=O)c1ccccc1O (stereo not drawn)
inactive: activation [1] 0.46% | activation [2] -1.39% | activation [3] -0.423%

NCCNCCNCCN
inactive: Potency [7] | activation [1] -2.15% | outcome [6] | outcome [8]

CCCCCCCCCCCCOS(=O)(=O)O
inactive: Potency [7] | Potency [4] | Potency [5] | outcome [6] | outcome [8] | activation [3] 1.08% [middle of 4 runs]

C[C@]12CC[C@@H]3c4ccc(O)cc4CC[C@H]3[C@@H]1CCC2=O
inactive: activation [1] 0.661% | activation [2] -1.43% | activation [3] 0.316%

CC(=O)O[C@@]12CO[C@@H]1C[C@H](O)[C@@]1(C)C(=O)[C@H](O)C3=C(C)[C@@H](OC(=O)[C@H](O)[C@@H](NC(=O)OC(C)(C)C)c4ccccc4)C[C@@](O)([C@@H](OC(=O)c4ccccc4)[C@H]21)C3(C)C
inactive: Potency [10]
active: Potency [9] 37.2 µM

CN(C)CCCN1c2ccccc2CCc2ccccc21
inactive: activation [1] -6.39% | activation [3] -0.861%

O=S(=O)(O)NC1CCCCC1
inactive: activation [2] -0.941% | activation [3] 1.78%

COC(=O)C1=C(C)NC(C)=C(C(=O)OC)C1c1ccccc1[N+](=O)[O-]
inactive: activation [1] -2.95% | Potency [4] | Potency [5] | outcome [8] | activation [3] 3.95%

COc1ccc(Cl)cc1C(=O)NCCc1ccc(S(=O)(=O)NC(=O)NC2CCCCC2)cc1
inactive: activation [1] -6.63% | activation [2] -2.47% | activation [3] 1.06%

CCCCOC(=O)c1ccc(O)cc1
active: Potency [7] 30.6 µM | Potency [5] 37.6 µM
inactive: activation [1] 1.4% and -3.01% | outcome [6] | activation [3] 6.66% and 14.1%

CNC(=O)Oc1ccc2c(c1)[C@]1(C)CCN(C)[C@@H]1N2C
inactive: activation [1] -2.62% | activation [2] 1% | activation [3] 2.6%

O=C1Nc2ccc(Cl)cc2[C@@](C#CC2CC2)(C(F)(F)F)O1
active: Potency [10] 17.1 µM

Cc1cc(CC(=O)O)n(C)c1C(=O)c1ccc(Cl)cc1
inactive: activation [1] -3.75% | activation [3] 0.224%

CCCc1c(OCCCCc2nn[nH]n2)ccc(C(C)=O)c1O
inactive: activation [1] 16.1% | activation [2] -0.919%

C[C@]12C[C@H](O)[C@H]3[C@@H](CCC4=CC(=O)CC[C@@]43C)[C@@H]1CC[C@@H]2C(=O)CO
inactive: Potency [7] | activation [1] -3.81% and -1.82% | activation [2] -1.35% and 0.404% | outcome [6] | activation [3] -0.656% and -0.0877%

CC(CN1c2ccccc2Sc2ccccc21)N(C)C (stereo not drawn)
inactive: activation [1] -4.88% | activation [3] -0.788%
active: Potency [2] 25.1 µM

CN(C)CCC=C1c2ccccc2CCc2ccccc21
inactive: Potency [7] | activation [1] -8.64% and -6.53% | outcome [6] | activation [3] -1.66% and 0.429%

NC(=O)N/N=C/c1ccc([N+](=O)[O-])o1
inactive: activation [1] -0.844% and -0.297% | activation [2] -2.02% and 0.212% | Potency [5] | outcome [8] | activation [3] 5.25% and 3.59%
active: Potency [7] 17.2 µM and 21.1 µM

CC12CCC(CC1)C(C)(C)O2
inactive: Potency [7] | activation [1] -1.89% | outcome [6] | activation [3] -0.144%

NC(=O)c1ncn([C@@H]2O[C@H](CO)[C@@H](O)[C@H]2O)c1N
inactive: Potency [9] | Potency [10]

CC1(C)[C@@H]2CC[C@@]1(C)C(=O)C2
inactive: Potency [7] | activation [1] 0.0082% | activation [2] -0.497% | outcome [6] | activation [3] 1.1%

CC(O)COc1ccccc1 (stereo not drawn)
inactive: Potency [7] | activation [1] 2.15% | activation [2] -2.71% | activation [3] 1.38%

[Cl][In]([Cl])[Cl]
inactive: activation [1] -6.82% | Potency [4] | Potency [5] | outcome [6] | activation [3] 0.307%

COc1ccccc1O
inactive: Potency [7] | activation [1] -3.15% and 0.213% and 1.06% | activation [2] -1.13% and -0.291% and -0.304% | outcome [6] | activation [3] 0.592% and -0.634% and 2.1%

O=C1O[C@H]([C@@H](O)CO)C(O)=C1O
active: Potency [7] 61.1 µM
inactive: activation [1] -0.0449% and -0.779% | outcome [6] | activation [3] 0.758% and 0.0107%

NC(=O)c1ncn([C@@H]2O[C@H](CO)[C@@H](O)[C@H]2O)n1
inactive: Potency [7] | outcome [6] | activation [3] 0.173%

O=C1c2c(O)cccc2Cc2cccc(O)c21
inactive: Potency [7] | activation [1] -1.03% | outcome [6] | outcome [8] | activation [3] -0.232%

Cc1cccc(Nc2cc(Cl)nc(SCC(=O)O)n2)c1C
inactive: Potency [7] | activation [1] 4.88% | activation [2] 3.82% | activation [3] -1.86%

CC1=C(/C=C/C(C)=C/C=C/C(C)=C/C(=O)O)C(C)(C)CCC1
inactive: activation [1] 1.97% and 6.17% | activation [2] -2.87% and -2.33% | activation [3] 4.57% and 7.11%
active: Potency [7] 54.5 µM

CN(C)CCCN1c2ccccc2Sc2ccc(Cl)cc21
inactive: activation [1] 10.1% | activation [3] 3.61%

Oc1cn2c(n1)Nc1ccc(Cl)c(Cl)c1C2
inactive: Potency [9] | Potency [10]
